Bioassay records as filed in PubChem.
Rev-erbA mod: Rev-erb alpha (human) modulation; Rev-erbα–FITC-DNA binding, fluorescence polarization, 90 min; activity, % at 10 µM; 0.79% of 370,000 active;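 active means activity above about 14%, limit read from the data; passing the limit was not always enough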;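 further: 0% = DMSO wells with 35 nM protein and 100% = DMSO wells with 750 nM protein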
Target sequence (P20393 whole entry, looked up): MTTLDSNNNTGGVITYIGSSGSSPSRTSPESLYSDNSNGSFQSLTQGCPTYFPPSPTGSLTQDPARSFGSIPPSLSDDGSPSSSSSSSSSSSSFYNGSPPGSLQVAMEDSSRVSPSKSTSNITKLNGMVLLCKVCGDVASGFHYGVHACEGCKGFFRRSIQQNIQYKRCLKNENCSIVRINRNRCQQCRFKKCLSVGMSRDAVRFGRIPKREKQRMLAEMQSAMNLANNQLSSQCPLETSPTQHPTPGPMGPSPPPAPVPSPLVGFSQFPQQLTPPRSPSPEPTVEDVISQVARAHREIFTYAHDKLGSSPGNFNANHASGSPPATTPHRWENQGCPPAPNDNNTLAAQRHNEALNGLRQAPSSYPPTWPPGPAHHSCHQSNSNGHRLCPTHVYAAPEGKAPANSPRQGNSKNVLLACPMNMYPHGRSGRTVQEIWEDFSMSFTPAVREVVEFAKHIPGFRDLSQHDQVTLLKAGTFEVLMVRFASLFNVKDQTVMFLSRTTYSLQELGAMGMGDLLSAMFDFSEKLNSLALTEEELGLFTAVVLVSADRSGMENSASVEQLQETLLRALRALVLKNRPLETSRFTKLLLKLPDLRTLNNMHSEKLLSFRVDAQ
PG9 binder: small molecules binding HIV-1 gp120 antibody PG9. TR-FRET gp120-PG9 antibody binding. inhibition, % at 6.7 µM. 0.43% of 360,000 active. AID 624416; in the data active means inhibition above about 8.5%
EP2 modulator: EP2 receptor (human) modulation | P43116 | EP2-expressing cells, cAMP HTRF FRET, PGE2 co-stimulation | induction, % at 25 µM | 0.83% of 260,000 active | AID 940;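 active means compounds whose cAMP rise, as percent of the full-agonist control response, exceeds 60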;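 further: rat C6 glioma line stably carrying human EP2 under a CMV promoter; the protocol text gives 20 µM as final concentration; 100% = response of wells given 1 µM PGE2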
SKN-1 inh: blocks SKN-1 activity in C. elegans; C. elegans VP596 Pgst-4::GFP/RFP ratio, acrylamide-induced, 24 h; inhibition, % at 21.8 µM; 0.49% of 360,000 active; AID 624304;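 active means interference check ratio from 0.5 to 1.5 plus GFP to RFP signal ratio inhibition reaching or exceeding a fixed threshold, cut at about 30% in these data, passing the limit was not always enough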
PGE2 EP2 inh: EP2 receptor (human) inhibition; AID 1422; inhibition, % at 25 µM; P43116; 0.52% of 260,000 active; C6 glioma cells expressing human EP2, cAMP TR-FRET; cells stimulated with saturating PGE2;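 active means percent inhibition above 40 after rounding to a whole number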;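 further: rat C6 glioma host cells with rolipram phosphodiesterase inhibitor present; the protocol text gives 20 µM as final concentration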
RAM network inh: yeast RAM network inhibition; S. cerevisiae dse1pr::URA3 reporter, 5-FOA growth OD615, 2 d; analog-sensitive cbk1-as2 kinase mutant strain; inhibition, % at 50 µM; 1.8% of 190,000 active;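 active means inhibition above a set limit, 3 SD over mean compound inhibition, cut at about 8.4% in these data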;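 further: 0% = DMSO-only wells with no growth and 100% = 10 µM 1-NA-PP1 full growth; inhibition rescues growth on 5-FOA so higher OD means more RAM inhibition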
PG9 bind confirm: PG9 antibody binding, confirmed; TR-FRET PG9 antibody binding, biochemical; inhibition, % at 6.7 µM; 90% of 1,500 active; shares compounds with PG9 binder; in the data active means inhibition above about 9%
PGV04 counter: binds control antibody PGV04 in PG9 binder counter-screen; shares compounds with PG9 binder; TR-FRET PGV04 antibody-gp120 binding, biochemical; inhibition, % at 6.7 µM; 95% of 1,500 active; in the data active means inhibition above about 9.5%
Starred values were filed as active, the others as inactive; x = no result given. Most compounds without a hit are left out; they make up all but 2.9% or so of the library.

SMILES	Rev-erbA mod	PG9 binder	EP2 modulator	SKN-1 inh	PGE2 EP2 inh	RAM network inh	PG9 bind confirm	PGV04 counter
CC[C@H](Cn1ncc2ccccc2c1=O)NC(=O)C1CC1	x	x	-26.6	x	x	x	x	x
Cc1cccc(C(=O)OCc2cc3ccccc3[nH]c2=O)c1	20.7	12.1*	-38.6	-13.7	11.2	3.5	13.3*	18.1*
COc1ccc2c(c1)S/C(=C\C(=O)c1ccncc1)N2C	-4.7	-5.1	2.4	32.5	5.0	1.8	x	x
O=C(Nc1ccc2oc(-c3ccncc3)nc2c1)c1ccccc1F	5.8	23.4*	-12.0	7.5	14.9	2.3	31.7*	53.1*
CCCCn1c(=O)[nH]c(=O)c2c1nc(-c1ccc(-c3ccccc3)cc1)n2C	20.3	-1.5	x	3.0	x	x	x	x
CCc1cc(=O)oc2cc(C)cc(O)c12	1.3	14.5*	30.1	-10.7	22.7	0.3	13.5*	19.8*
COC(=O)c1c(NC(=O)C(C)C)sc(C(=O)Nc2ccccc2)c1C	x	x	-8.2	x	7.2	x	x	x
Cc1cccc(-n2c(O)c(C=NCCO)c(=O)[nH]c2=O)c1	x	x	18.5	x	3.8	x	x	x
Cc1ccc(C)c(NC(=O)Cc2coc3cc4c(cc23)CCC4)c1	2.2	-1.0	25.9	-6.9	5.2	3.6	x	x
COc1ccc(C(=O)Nc2cc(-c3ccc(C)cc3)no2)cc1	-2.3	14.2*	x	-5.6	x	x	14.6*	17.7*
Cc1ccccc1-c1n[nH]c(=S)o1	x	34.5*	40.6	4.9	29.1	-0.9	35.1*	46.9*
O=C(CCc1nc2sc3c(c2c(=O)[nH]1)CCCC3)NCCOc1ccccc1	-3.7	24.4*	x	13.4	x	x	23.7*	47.2*
O=C(Cc1cccc(Cl)c1)NCCN1CCC(O)(c2cccc(F)c2)CC1	x	x	-11.2	x	3.7	x	x	x
COC(=O)Cn1cc(C2C(C#N)=C(N)Oc3n[nH]c(C)c32)c2ccccc21 (stereo not drawn)	x	x	-5.2	x	8.5	x	x	x
CCOc1ccccc1N=C1SC(CC(=O)Nc2ccc(OC)cc2OC)C(=O)N1CCC1=CCCCC1 (stereo not drawn)	-0.3	-5.0	43.6	3.1	1.2	2.6	x	x
Cc1ccc2c(c1)c(C)c(C)n2CC(O)Cn1nc(C)cc1C (stereo not drawn)	-2.1	-1.5	-29.6	18.7	12.8	-0.4	x	x
CNC(=O)c1ccc(NC(=O)C2CCN(c3ncnc4sc(C)c(C)c34)CC2)cc1	-4.6	17.6*	x	4.1	x	x	13.6*	17.5*
Nc1cc2sc(-c3ccc(C(=O)O)cc3)nc2cc1Cl	-8.8	8.6*	1.1	-9.3	14.9	4.0	12.1*	20.0*
Cc1ccc2c(n1)sc1c(N)ncnc12	-1.8	23.6*	21.0	0.0	11.3	2.8	21.7*	31.9*
CC(=O)c1ccc(NC(=O)CCc2nc3sc4c(c3c(=O)[nH]2)CCCC4)cc1	12.5	11.4*	x	-8.6	x	x	22.6*	32.6*
COc1ccc(C(=O)Nc2cc(-c3nc4ccccc4o3)ccc2Cl)cc1Br	x	x	5.8	x	10.7	x	x	x
CCC(C(=O)NC1CCCCC1)n1c2ccccc2c2nc(=O)cc(C)n21 (stereo not drawn)	-1.3	16.4*	x	27.1	x	x	8.1	9.5*
Cc1cc(C)cc(NC(=O)c2nc3ncccn3n2)c1	x	x	-25.5	x	12.5	x	x	x
COc1ccc(-n2nnnc2SCC(=O)Nc2ccccc2C)cc1OC	x	x	-8.4	x	11.3	x	x	x
CCCOc1ccc(C2C(C(=O)c3ccco3)=C(O)C(=O)N2CCCn2ccnc2)cc1 (stereo not drawn)	2.0	18.6*	25.3	-6.6	x	1.7	24.4*	28.3*
SMILES	Rev-erbA mod	PG9 binder	EP2 modulator	SKN-1 inh	PGE2 EP2 inh	RAM network inh	PG9 bind confirm	PGV04 counter
COc1ccc(CN2C(=O)c3ccccc3C2OC)cc1 (stereo not drawn)	-0.5	-0.9	x	11.8	x	x	x	x
COC(=O)c1cc2c(C)cc3ccc(C)cn3c-2c1C(=O)OC	3.2	11.5*	8.3	16.8	38.4	2.5	17.4*	22.1*
Cc1ccc(NC(=O)CSc2nnc(-c3ccccc3Br)n2C)c(Br)c1	x	x	14.3	x	13.9	x	x	x
Cc1cccc(C(=O)OCC(=O)c2ccc3c(c2)NC(=O)CO3)c1	8.0	14.7*	x	19.6	x	x	16.5*	26.9*
CCC(=O)NC(c1ccccc1)c1cc(Cl)c2cccnc2c1O (stereo not drawn)	x	x	-23.7	x	7.9	x	x	x
COc1cc(OC)cc(C(=O)NCCNc2nc3cc(C)cc(C)c3cc2C#N)c1	0.0	20.3*	x	12.9	x	x	9.0*	23.2*
CCCc1nn(C)c(C(=O)Nc2ccc(Cl)cc2)c1Cl	0.9	-1.1	-4.1	11.4	11.2	2.7	x	x
CC(=O)c1nn(-c2cccc(Br)c2)cc1C(=O)c1ccccc1	-0.5	13.3*	-2.6	-9.7	4.7	1.3	20.2*	24.5*
N#Cc1c(-c2ccccc2)c(C#N)c2nc3ccccc3n2c1N	1.3	8.8*	-57.3	2.1	21.5	1.3	17.9*	24.1*
COCCn1c(SCC(=O)N2CCCC(C)C2)nnc1-c1ccncc1 (stereo not drawn)	x	x	-7.8	x	17.9	x	x	x
Cc1[nH]c(=O)nc(SCc2cccc(Cl)c2)c1C#N	3.6	0.1	x	-0.9	x	x	x	x
O=C(O)c1ccccc1C(=O)c1cccc2c(Br)cccc12	8.9	54.5*	x	0.8	x	x	67.6*	83.4*
Cc1ccc(CNC(=O)C2CCCN(c3cc(C)nc4ncnn34)C2)cc1 (stereo not drawn)	x	x	-57.4	x	10.5	x	x	x
O=C1COc2ccc(C(=O)COC(=O)CCSc3ccc(Cl)cc3)cc2N1	17.2	13.4*	-19.4	-2.8	5.9	3.9	29.8*	43.9*
CCOC(=O)C(C)On1c(-c2cccc(Cl)c2)nc2ccc([N+](=O)[O-])cc21 (stereo not drawn)	-5.0	1.0	14.9	15.4	21.8	2.7	x	x
Cc1sc2ncnc(N3CCC(C(=O)Nc4ccc(Br)cc4Br)CC3)c2c1C	20.2	23.0*	x	0.8	x	x	43.7*	69.7*
COC(=O)c1ccc(OCC(=O)Nc2nn(-c3ccccc3)nc2C(N)=O)cc1	14.7	12.4*	10.6	5.2	7.2	1.3	29.6*	34.0*
S=c1nc(C2CC2)[nH]c2ccccc12	1.6	2.6	34.9	6.1	19.6	1.4	x	x
COc1ccc(-n2c(SCC(=O)N3CCCCC3C)nnc2-c2ccccc2)cc1 (stereo not drawn)	x	x	27.5	x	6.7	x	x	x
